A short description of test [1]: CCTE_Shafer_MEA_dev_burst_rate: CCTE's Neural Network Formation Assay for Burst Rate, Shafer Lab (AID 2284042). Summed up: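 Developmental network assay measuring how 12-day exposure of rat cortical neuron cultures alters bursting on extracellular MEA recordings. Values are AUC of well-mean burst rate across four recording days, relative to DMSO vehicle.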
Test [2] can be described thus: CCTE_Shafer_MEA_dev_per_burst_interspike_interval: CCTE's Neural Network Formation Assay for Burst Interspike Interval, Shafer Lab (AID 2284044).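 Note: mean spike spacing inside bursts as AUC over recordings on days 5 7 9 12.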 Summed up: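 Spontaneous activity of maturing rat cortical networks is recorded on DIV 5, 7, 9 and 12 under chronic compound exposure beginning at plating. Endpoint: burst interspike interval well-mean, collapsed into trapezoidal AUC and fitted in the negative direction relative to DMSO.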

The nature of test [3]: CCTE_Shafer_MEA_dev_burst_duration_mean: CCTE's Neural Network Formation Assay for Mean Burst Duration, Shafer Lab (AID 2284045). In a few lines:
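Primary rat cortical neurons on 48-well 16-electrode MEA plates, exposed from day 0 with renewal at DIV 5 and 9; spontaneous activity recorded on days 5, 7, 9, 12. Well-mean burst duration across bursting electrodes, collapsed as trapezoidal AUC; DMSO baseline.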

Test [4] in a line: CCTE_Shafer_MEA_dev_interburst_interval_mean: CCTE's Neural Network Formation Assay for Mean Interburst Interval, Shafer Lab (AID 2284046).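 Note: well-mean interburst interval of bursting electrodes as AUC over four recording days; curve fitted for decrease in interburst interval relative to DMSO.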 Summed up:
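Network formation assay in primary rat cortical cultures, exposed from DIV 0 to 12. Mean interburst interval per well, integrated as AUC over four recordings.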

A short description of test [5]: CCTE_Shafer_MEA_dev_inter_network_spike_interval_mean: CCTE's Neural Network Formation Assay for Mean Inter-network Spike Interval, Shafer Lab (AID 2284047). In a few lines: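 Compound was given at plating to primary rat cortical neurons and renewed with full medium changes on DIV 5 and 9. Extracellular activity was recorded on days 5, 7, 9, 12; AUC values were fitted for loss relative to DMSO control.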

Test [6] in a line: CCTE_Shafer_MEA_dev_network_spike_number: CCTE's Neural Network Formation Assay for Number of Network Spikes, Shafer Lab (AID 2284048). Summed up:
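Primary rat cortical neurons on PEI/laminin 48-well MEA plates, dosed from plating day 0 for 12 days, renewed at DIV 5 and 9. Network spike counts recorded DIV 5, 7, 9, 12, collapsed as trapezoidal AUC; DMSO baseline.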

Test [7] can be described thus: CCTE_Shafer_MEA_dev_spike_duration_mean: CCTE's Neural Network Formation Assay for Mean Spike Duration, Shafer Lab (AID 2284051).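 For AC50: potency for a decrease in mean network spike duration versus DMSO.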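 Note: mean network spike duration pooled as area under curve over DIV 5 to 12 recordings.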 In a few lines:
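With DMSO as baseline, loss of mean network spike duration was scored from extracellular recordings of rat cortical neurons on MEA plates. Exposure spanned plating to DIV 12; the four recording days were collapsed into one AUC value.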

The nature of test [8]: CCTE_Shafer_MEA_dev_network_spike_duration_std: CCTE's Neural Network Formation Assay for Standard Deviation of Network Spike Duration, Shafer Lab (AID 2284052).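 Note: area under curve of spike duration SD across recording days 5 to 12; hits are decreases in network spike duration SD versus DMSO vehicle.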 Summed up:
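Developing networks of rat cortical neurons were exposed over twelve days in vitro on 48-well MEA plates. Trapezoidal AUC of recordings (DIV 5–12) was analysed for signal loss relative to DMSO vehicle.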

The nature of test [9]: CCTE_Shafer_MEA_dev_per_network_spike_spike_number_mean: CCTE's Neural Network Formation Assay for Mean Number of Spikes in a Network Spike, Shafer Lab (AID 2284053). In a few lines: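 First, rat cortical cells (1.5 x 10^5/well) were seeded onto MEA wells; second, dosing began at plating and was refreshed on DIV 5 and 9; finally, network-spike spike counts across DIV 5–12 were summarized as AUC.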

Test [10] is described as follows: CCTE_Shafer_MEA_dev_per_network_spike_spike_percent: CCTE's Neural Network Formation Assay for Percent of Spikes in a Network Spike, Shafer Lab (AID 2284054). In a few lines:
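Rat primary cortical neurons were grown on 48-well MEA plates (16 electrodes/well), exposed from plating day 0 through day 12, with treatment renewed on DIV 5 and 9. Percent of spikes within 0.05 s network-spike peaks was measured, summarised as AUC across days 5, 7, 9, 12.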

Test [11] can be described thus: CCTE_Shafer_MEA_dev_LDH: CCTE's Lactate Dehydrogenase Assay for Cytotoxicity in the Neural Network Formation Assay, Shafer Lab (AID 2284068; active = hit-call score of the fitted dose curve at least 0.9, where 1 is the maximum;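 note: exposure for twelve days from plating with re-dosing on DIV 5 and 9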). In a few lines: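 Developing rat cortical networks on MEA plates are exposed to compound for 12 days from plating. LDH activity is measured spectrophotometrically, with DMSO as baseline.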
Test [12] can be described thus: CCTE_Shafer_MEA_dev_AB: CCTE's Alamar Blue Assay for Cytotoxicity in the Neural Network Formation Assay, Shafer Lab (AID 2284083; active = hit-call score of the fitted dose curve at least 0.9, where 1 is the maximum;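 note: resazurin reduction fluorescence as viability of cultured neurons; twelve days of exposure from plating with re-dosing on DIV 5 and 9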). Summed up:
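Cytotoxicity companion to the developmental MEA: primary rat cortical neurons, 12-day exposure starting day 0, compound refreshed DIV 5 and 9; resazurin fluorescence, fitted against DMSO vehicle.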

Test [13] is described as follows: CCTE_Shafer_MEA_dev_active_electrodes_number: CCTE's Neural Network Formation Assay for Number of Active Electrodes, Shafer Lab (AID 2284040; active = hit-call score of the fitted dose curve at least 0.9, where 1 is the maximum;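 for AC50: potency for loss of active electrodes versus DMSO so lower counts are hits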). Summed up: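 Rat cortical primary cultures, 1.5 x 10^5 cells/well, PEI-coated MEA, laminin drop. Continuous exposure DIV 0–12; full media/compound change DIV 5, 9. Readout: electrodes with mean firing ≥5 spikes/min; AUC across days; loss vs DMSO.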

Test [14] can be described thus: CCTE_Shafer_MEA_dev_bursting_electrodes_number: CCTE's Neural Network Formation Assay for Number of Bursting Electrodes, Shafer Lab (AID 2284043; active = hit-call score of the fitted dose curve at least 0.9, where 1 is the maximum;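 for AC50: potency is for loss of bursting electrodes relative to DMSO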). Summed up: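 Primary rat cortical neurons plated on 16-electrode MEA wells, exposed from day 0 with compound renewed at DIV 5 and 9. Electrodes bursting ≥1 burst per 2 min counted on days 5, 7, 9 and 12; trapezoidal AUC across days, fitted for loss versus DMSO.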

In another test the test system is DIO2 (gene 1734). As to the kind of experiment: CCTE_GLTED_hDIO2: CCTE's human Deiodinase 2 (DIO2) Inhibition Assay, Great Lakes Toxicology and Ecology Division (GLTED) Lab (AID 2284050; active = hit-call score of the fitted dose curve at least 0.9, where 1 is the maximum). In a few lines:
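In this cell-free test, chemicals are exposed to human deiodinase type 2 for 3 hours. Released iodide is determined spectrophotometrically via the Sandell-Kolthoff method, and signal loss relative to DMSO is fitted.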

For a further test, the system named is DIO3 (gene 1735). Put plainly: CCTE_GLTED_hDIO3: CCTE's human Deiodinase 3 (DIO3) Inhibition Assay, Great Lakes Toxicology and Ecology Division (GLTED) Lab (AID 2284055; active = hit-call score of the fitted dose curve at least 0.9, where 1 is the maximum;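 note: potency is for inhibition seen as loss of released iodide signal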). Summed up: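 Enzyme activity is tracked as iodide release from substrate by recombinant human DIO3 over 3 h with chemical present. A second Sandell-Kolthoff step converts iodide to an absorbance signal, fitted relative to DMSO.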

Test [15] deals with Estrogen receptor (Homo sapiens) (UniProt P03372). Put plainly: CCTE_Deisenroth_AIME_384WELL_LUC_Shift: CCTE's 384-well Estrogen Receptor Transactivation Assay with AIME metabolic competence data shift (ERTA luciferase; difference in metabolism positive and negative), Deisenroth Lab (AID 2284041).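 Note: shift is response with S9 minus without S9 so positive means metabolism raised ER signal.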 In a few lines: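 Chemicals (0.002–200 uM, 10 points) pre-incubated 2 h with alginate-encapsulated induced male Sprague Dawley rat liver S9 or S9-free, then medium applied 24 h to VM7Luc4E2 cells; luciferase. Endpoint is per-concentration difference, S9-positive minus negative.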

Test [16] can be described thus: CCTE_Shafer_MEA_acute_AB: CCTE's Alamar Blue Assay for Cytotoxicity in the Neural Acute Assay, Shafer Lab (AID 2284069; active = hit-call score of the fitted dose curve at least 0.9, where 1 is the maximum;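 note: active compounds lower the viability signal compared with DMSO wells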). Summed up:
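Cytotoxicity endpoint for acute MEA exposures of primary rat cortical neurons on day 13 or 15. Resazurin reduction is read fluorescently at 544/590 nm, with DMSO as the negative-control baseline.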

Records with an inconclusive call do not appear. Calls of active or inactive are those of the source. Rule for the calls, unless noted: active = hit-call score of the fitted dose curve at least 0.9, where 1 is the maximum; inactive = score below 0.9.

Sequence of Estrogen receptor (Homo sapiens) (P03372 whole entry, looked up): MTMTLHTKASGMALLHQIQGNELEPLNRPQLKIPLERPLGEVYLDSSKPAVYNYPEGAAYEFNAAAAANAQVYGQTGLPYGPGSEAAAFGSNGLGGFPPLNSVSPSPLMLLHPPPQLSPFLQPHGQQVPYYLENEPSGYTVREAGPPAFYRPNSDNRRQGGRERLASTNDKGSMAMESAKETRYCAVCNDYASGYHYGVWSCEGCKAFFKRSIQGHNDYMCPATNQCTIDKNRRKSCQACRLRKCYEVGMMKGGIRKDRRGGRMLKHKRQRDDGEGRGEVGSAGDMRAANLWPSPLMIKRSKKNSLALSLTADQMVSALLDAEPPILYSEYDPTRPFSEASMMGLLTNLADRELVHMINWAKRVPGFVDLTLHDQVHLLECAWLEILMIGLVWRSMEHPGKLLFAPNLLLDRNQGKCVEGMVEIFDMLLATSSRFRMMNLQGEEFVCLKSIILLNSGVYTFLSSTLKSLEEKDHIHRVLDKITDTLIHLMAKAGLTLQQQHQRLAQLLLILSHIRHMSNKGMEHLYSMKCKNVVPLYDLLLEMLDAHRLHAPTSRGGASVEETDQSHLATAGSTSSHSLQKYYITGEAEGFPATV

As to `O=P(O)(O)CCC(F)(F)C(F)(F)C(F)(F)C(F)(F)C(F)(F)C(F)(F)F`, the compound was called inactive in [1], in [2], in test [3], in [4], in test [5] and in [6]. Moreover, the call in test [7], in test [8], in test [9], in [10], in [11] and in [12] was inactive.

With `O=C1NS(=O)(=O)c2ccccc21`, the call in test [13], in test [1], in test [14], in test [2], in test [3] and in test [4] was inactive. Also, the outcome in test [5], in test [6], in [7], in [8], in test [9] and in [10] was inactive. Further, in test [11], the compound was called inactive.

On to `CCCCCCCCCCCC`, for which the AC50 with DIO2 (gene 1734) was 24.5 µM (active); in the test on DIO3 (gene 1735), 22.7 µM (active).

With `CCCCCCCCCCCCOS(=O)(=O)O`, the AC50 was 101 µM (active) in the test with DIO2 (gene 1734) and 99.6 µM (active) with DIO3 (gene 1735).

As for `NC(=NCCCCCCN=C(N)/N=C(\N)Nc1ccc(Cl)cc1)/N=C(\N)Nc1ccc(Cl)cc1`, the result in [15] was inactive. The AC50 with DIO2 (gene 1734) is 13 µM (active); with DIO3 (gene 1735), 2.65 µM (active).

Turning to `CCCCCCCCCCCCOC(=O)c1cc(O)c(O)c(O)c1`, the result in test [15] was inactive. The AC50 is 82 µM (active) with DIO2 (gene 1734) and 6.66 µM (active) in the test with DIO3 (gene 1735).

For `CCCCCCCCCC=CCC1CC(=O)OC1=O` (stereo not given), the outcome in test [15] was inactive. The AC50 is 64.3 µM (active) with DIO2 (gene 1734) and 27.2 µM (active) in the test on DIO3 (gene 1735).

Regarding `O=C(C=C(O)C(F)(F)F)C(F)(F)F`, the compound was classed as inactive in test [1], in [14], in test [2], in test [3], in test [4] and in test [5]. Besides, the compound was classed as inactive in test [6], in test [7], in test [8], in test [9], in test [10] and in test [11].

For `Oc1ccc(Cc2ccccc2O)cc1`, in [16], the compound was classed as inactive.

For the compound `CCCCc1ccc2ccccc2c1S(=O)(=O)O`, in [15], the outcome was inactive.

Consider `COC(=O)C(F)(F)C(F)(F)C(F)(F)C(F)(F)C(F)(F)F`, for which the call in test [1], in test [2], in test [3], in test [4], in test [5] and in test [6] was inactive. The compound was called inactive in [7], in [8], in test [9] and in [10].

On to `COC(=O)C(F)(F)C(F)(F)C(F)(F)F`, for which the compound was classed as inactive in test [13], in test [1], in test [14], in [2], in test [3] and in test [4]. Moreover, the compound was called inactive in [5], in test [6], in test [7], in test [8], in test [9] and in test [10].

Turning to `CN(C)CCOC(c1ccccc1)c1ccccc1`, the AC50 in test [13] is 6.36 µM (active); in test [14], 4.33 µM (active); in test [7], 10 µM (active); in test [10] it was 14 µM (active). Further, the call in [1], in test [2], in [3], in test [4], in test [5] and in test [6] was inactive. Further, the result in [8], in test [9], in [16] and in test [12] was inactive.

`O=C(O)CCC(F)(F)C(F)(F)C(F)(F)C(F)(F)C(F)(F)F`: the call in [1], in test [14], in test [2], in [3], in [4] and in [5] was inactive. The result in [6], in test [7], in [8], in test [9], in [10] and in test [11] was inactive.

These data come from PubChem BioAssay (EPA / NIEHS).
